Several values for one entry are separate records, joined by “and”; a condition that tells them apart may be missing. Equal entries are not always repeated. Records with an inconclusive call do not appear. Activity calls are given as the source filed them. Unless noted, calls follow the shape of the dose curve; as a rule, active = well fitted cell-killing curve with a large enough effect; inconclusive = small, poorly fitted or top-dose-only effect; inactive = flat fitted curve, though single readings scatter.
Columns and labels:
[1] = Cell Viability - LYMP2-015 (AID 971);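 also: 0% = DMSO only and full effect = 92 µM tetraoctylammonium bromide; nearly all actives have a fitted effect of over 55% in size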
In short: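 LYMP2-015 human lymphoblastoid cells (2500/well) in complete medium, compound-treated 24 h at 37 C; viability read as cellular ATP by CellTiter-Glo luminescence after 30 min at room temperature. AC50 from Hill-equation fits of qHTS concentration-response data.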

[2] = Cell Viability - LYMP2-017 (AID 972); also: series mostly up to about 92 µM; % is scaled to controls: 0 for no effect and ±100 for the full control effect; nearly all actives have a fitted effect of over 55% in size
In short: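 LYMP2-017 human lymphoblastoid cells (2500/well) settled 5 hr at 37 C, then exposed to compound 24 hr at 37 C in complete medium. Viability taken as intracellular ATP by CellTiter-Glo luminescence after 30 min at RT; AC50 from Hill fits.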

[3] = Cell Viability - LYMP2-019 (AID 973);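 also: 0% = DMSO alone and full effect = 92 µM tetraoctylammonium bromide; nearly all actives have a fitted effect of over 55% in size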
In short: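 Human lymphoblastoid LYMP2-019 cells (2500/well) preincubated 5 h at 37 C, then treated 24 h at 37 C in complete medium. Viability by CellTiter-Glo ATP luminescence after 30 min at room temperature; AC50 from Hill fits.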

[4] = Cell Viability - LYMP2-021 (AID 974);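 also: compound exposure lasts 24 hours at 37 °C; % is scaled to controls: 0 for no effect and ±100 for the full control effect; nearly all actives have a fitted effect of over 55% in size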
In short: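 Human lymphoblastoid LYMP2-021 cells, 2500/well in complete medium, treated 24 hours at 37 C. Intracellular ATP by CellTiter-Glo luminescence (30 min, RT); AC50 from Hill fits of concentration-response.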

[5] = Cell Viability - LYMP2-023 (AID 975)
In short: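 LYMP2-023 human lymphoblastoid cells, 2500/well, preincubated 5 hr at 37 C, then compound-treated 24 hr at 37 C in complete medium. CellTiter-Glo luminescence (ATP) after 30 min at room temperature; AC50 from Hill-equation fits; tetraoctylammonium bromide positive control.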

[6] = Cell Viability - LYMP2-025 (AID 976);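 also: series mostly up to about 92 µM; plate controls were DMSO only for no effect and tetraoctylammonium bromide control for full effect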
In short: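 Human lymphoblastoid LYMP2-025 cells, 2500/well, exposed 24 h at 37 C in complete medium in 1536-well qHTS. Viability as cellular ATP by CellTiter-Glo luminescence; AC50 from Hill fits of concentration-response data.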

[7] = Cell Viability - LYMP2-002 (AID 977);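 also: series mostly up to about 92 µM; compound exposure lasted 24 h at 37 °C; plate controls were DMSO only for no effect and 92 µM tetraoctylammonium bromide for full effect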
In short: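 Human lymphoblastoid LYMP2-002 cells, 2500 per well, exposed to compounds for 24 h at 37 C in complete medium; viability read as intracellular ATP by CellTiter-Glo luminescence, AC50 from Hill fits.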

[8] = Cell Viability - LYMP2-006 (AID 978); also: series mostly up to about 92 µM; % is scaled to controls: 0 for no effect and ±100 for the full control effect; nearly all actives have a fitted effect of over 60% in size
In short: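 Cells are seeded at 2500 per well and rested 5 hr at 37 C. Compounds are added across a concentration series for 24 hr at 37 C, after which ATP is quantified by luciferase luminescence.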

[9] = Cell Viability - LYMP2-010 (AID 981)
In short: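 Human lymphoblastoid LYMP2-010 cells (2500/well) treated 24 h at 37 C in complete medium; viability read as intracellular ATP by CellTiter-Glo luminescence. AC50 from Hill fits of concentration-response data; tetraoctylammonium bromide positive control.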

[10] = Cell Viability - LYMP2-012 (AID 982)
[11] = Cell Viability - LYMP2-016 (AID 984)
In short: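 Cells were seeded at 2500 per well and rested 5 hr before a 24 hr compound exposure at 37 C. Viability was then gauged as cellular ATP by luciferase luminescence, with AC50 values fitted to the Hill equation.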

[12] = Cell Viability - LYMP2-018 (AID 985);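 also: plate controls were DMSO only for no effect and tetraoctylammonium bromide at 92 µM for full effect; nearly all actives have a fitted effect of over 50% in size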
In short: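 Human lymphoblastoid LYMP2-018 cells, 2500/well, settled 5 hr at 37 C then exposed to compound 24 hr at 37 C; intracellular ATP measured by CellTiter-Glo luminescence. AC50 from Hill-equation concentration-response fits.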

[13] = Cell Viability - LYMP2-020 (AID 986)
In short: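 Human lymphoblastoid LYMP2-020 cells (2500/well) preincubated 5 h at 37 C, then treated 24 h at 37 C. Viability measured as intracellular ATP by CellTiter-Glo luminescence after 30 min at room temperature; AC50 from Hill fits.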

[14] = Cell Viability - LYMP2-022 (AID 987)
In short: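 LYMP2-022 lymphoblastoid cells (2500/well, complete medium) were treated with compounds for 24 hours at 37 C; intracellular ATP was then read by CellTiter-Glo luminescence after 30 min at room temperature. AC50 values were derived from Hill-equation fits.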

[15] = Cell Viability - LYMP2-024 (AID 988);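 also: plate controls were DMSO only for no effect and 92 µM tetraoctylammonium bromide for full effect; nearly all actives have a fitted effect of over 60% in size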
In short: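 Human lymphoblastoid LYMP2-024 cells (2500/well) rested 5 hr, then treated with compound for 24 hr at 37 C in complete medium. Viability was measured as intracellular ATP by CellTiter-Glo luminescence. AC50 values came from Hill-equation fits.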

[16] = Cell Viability - LYMP2-026 (AID 989); also: % is scaled to controls: 0 for no effect and ±100 for the full control effect; nearly all actives have a fitted effect of over 50% in size
In short: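 Human lymphoblastoid LYMP2-026 cells, 2500/well, exposed to compound 24 h at 37 C in complete medium. Viability as intracellular ATP by CellTiter-Glo luminescence; AC50 from Hill fits of qHTS concentration-response.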

[17] = Cell Viability - LYMP1-002 - Assay at 24 hr (AID 993); also: % is scaled to controls: 0 for no effect and ±100 for the full control effect
In short: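 Human lymphoblastoid LYMP1-002 cells (2500/well) treated 24 h at 37 °C; viability as intracellular ATP by CellTiter-Glo luminescence. Tetraoctylammonium bromide as positive control; AC50 from Hill-equation fits of qHTS concentration-response.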

[18] = Cell Viability - LYMP1-002 - Assay at 40 hr (AID 994);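 also: 0% = DMSO only and full inhibition = 92 µM tetraoctylammonium bromide; nearly all actives have a fitted effect of over 60% in size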
In short: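 LYMP1-002 human lymphoblastoid cells (2500/well, complete medium) were treated with compounds for 40 hr at 37 C. Intracellular ATP was measured by CellTiter-Glo luminescence, and AC50 values came from Hill-equation fits of concentration-response data; tetraoctylammonium bromide was the positive control.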

[19] = target: Estrogen receptor (Homo sapiens) (UniProt P03372); assay: qHTS assay for small molecule antagonists of estrogen receptor alpha signaling (AID 588513; active = well fitted curve in the direction sought with a large enough effect in the signal ratio, with a control signal flat, not every such curve was filed as active; the % refers to the signal ratio; also: % is scaled to controls: 0 for no effect and ±100 for the full control effect)
Chain of Estrogen receptor (Homo sapiens) (P03372 whole entry, looked up): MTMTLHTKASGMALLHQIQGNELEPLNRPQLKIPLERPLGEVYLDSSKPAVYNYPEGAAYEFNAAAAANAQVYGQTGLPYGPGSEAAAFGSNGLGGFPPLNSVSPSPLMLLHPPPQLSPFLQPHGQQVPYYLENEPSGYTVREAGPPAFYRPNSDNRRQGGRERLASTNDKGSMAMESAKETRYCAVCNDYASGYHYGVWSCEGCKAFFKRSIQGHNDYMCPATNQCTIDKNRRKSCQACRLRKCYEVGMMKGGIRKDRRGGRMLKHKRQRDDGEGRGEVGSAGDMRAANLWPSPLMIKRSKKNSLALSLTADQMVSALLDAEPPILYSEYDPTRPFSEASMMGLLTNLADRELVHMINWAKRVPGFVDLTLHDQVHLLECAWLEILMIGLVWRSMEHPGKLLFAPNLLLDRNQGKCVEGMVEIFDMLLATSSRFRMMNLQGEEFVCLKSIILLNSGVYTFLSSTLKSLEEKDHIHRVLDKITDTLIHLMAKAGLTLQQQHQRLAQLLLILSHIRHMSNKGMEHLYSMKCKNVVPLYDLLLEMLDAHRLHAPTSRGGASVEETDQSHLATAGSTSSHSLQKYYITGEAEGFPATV
In short: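 Fluorescence from CCF4 substrate after 2 h at room temperature gave reporter activity; cells had been exposed to compound and 0.5nM 17-beta-estradiol for 18 h at 37 C. Hill-equation fitting yielded IC50 and maximal response.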

[20] = target: Estrogen receptor (Homo sapiens) (UniProt P03372); assay: qHTS assay for small molecule agonists of estrogen receptor alpha signaling (AID 588514; calls by dose curve; also: potency is read from the fitted curve at half-maximal effect; nearly all actives have a fitted effect of over 70% in size)
In short: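 ER-alpha-UAS-bla GripTite HEK293 cells, 5000/well in 2% charcoal/dextran-stripped FBS medium, treated with compound titrations 18 h at 37 C. CCF4 beta-lactamase read by fluorescence after 2 h RT; normalised to 20 nM 17-beta-estradiol (100%) and DMSO (0%), Hill fit for EC50 and efficacy.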

[21] = target: Bile acid receptor (Homo sapiens) (UniProt Q96RI1); assay: qHTS assay for small molecule antagonists of farnesoid X receptor signaling (AID 588526; calls by dose curve; also: % is scaled to controls: 0 for no effect and ±100 for the full control effect)
Chain of Bile acid receptor (Homo sapiens) (Q96RI1 whole entry, looked up): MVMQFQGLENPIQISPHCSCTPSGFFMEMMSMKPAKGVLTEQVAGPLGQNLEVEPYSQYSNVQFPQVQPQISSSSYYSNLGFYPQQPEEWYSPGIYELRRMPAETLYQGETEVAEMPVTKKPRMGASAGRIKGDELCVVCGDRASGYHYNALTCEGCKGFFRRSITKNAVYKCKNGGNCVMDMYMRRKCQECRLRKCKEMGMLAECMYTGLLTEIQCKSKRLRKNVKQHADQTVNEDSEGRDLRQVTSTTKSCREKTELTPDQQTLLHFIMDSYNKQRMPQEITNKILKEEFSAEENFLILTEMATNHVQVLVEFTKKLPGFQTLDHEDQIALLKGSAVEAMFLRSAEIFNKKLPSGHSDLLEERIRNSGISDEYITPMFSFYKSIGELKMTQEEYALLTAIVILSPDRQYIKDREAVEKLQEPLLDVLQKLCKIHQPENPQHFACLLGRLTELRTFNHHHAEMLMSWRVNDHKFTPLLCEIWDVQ
In short: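 Antagonist mode: titrated compounds tested against chenodeoxycholic acid stimulation (normalized to 50 uM CDCA and DMSO) in GeneBLAzer HEK293T cells for 16 h. Beta-lactamase read by CCF4 fluorescence; IC50 from Hill fits.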

[22] = target: Glucocorticoid receptor (Homo sapiens) (UniProt P04150); assay: qHTS assay for small molecule agonists of glucocorticoid receptor signaling (AID 588532; active = well fitted curve in the direction sought with a large enough effect in the signal ratio, with a control signal flat; the % refers to the signal ratio;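 also: 100% = dexamethasone at 0.1 µM and 0% = DMSO only wells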); conditions: HeLa MMTV-bla, beta-lactamase ratio, agonist, 18 h; stronger effect = higher value; percent of dexamethasone control, DMSO zero
Chain of Glucocorticoid receptor (Homo sapiens) (P04150 whole entry, looked up): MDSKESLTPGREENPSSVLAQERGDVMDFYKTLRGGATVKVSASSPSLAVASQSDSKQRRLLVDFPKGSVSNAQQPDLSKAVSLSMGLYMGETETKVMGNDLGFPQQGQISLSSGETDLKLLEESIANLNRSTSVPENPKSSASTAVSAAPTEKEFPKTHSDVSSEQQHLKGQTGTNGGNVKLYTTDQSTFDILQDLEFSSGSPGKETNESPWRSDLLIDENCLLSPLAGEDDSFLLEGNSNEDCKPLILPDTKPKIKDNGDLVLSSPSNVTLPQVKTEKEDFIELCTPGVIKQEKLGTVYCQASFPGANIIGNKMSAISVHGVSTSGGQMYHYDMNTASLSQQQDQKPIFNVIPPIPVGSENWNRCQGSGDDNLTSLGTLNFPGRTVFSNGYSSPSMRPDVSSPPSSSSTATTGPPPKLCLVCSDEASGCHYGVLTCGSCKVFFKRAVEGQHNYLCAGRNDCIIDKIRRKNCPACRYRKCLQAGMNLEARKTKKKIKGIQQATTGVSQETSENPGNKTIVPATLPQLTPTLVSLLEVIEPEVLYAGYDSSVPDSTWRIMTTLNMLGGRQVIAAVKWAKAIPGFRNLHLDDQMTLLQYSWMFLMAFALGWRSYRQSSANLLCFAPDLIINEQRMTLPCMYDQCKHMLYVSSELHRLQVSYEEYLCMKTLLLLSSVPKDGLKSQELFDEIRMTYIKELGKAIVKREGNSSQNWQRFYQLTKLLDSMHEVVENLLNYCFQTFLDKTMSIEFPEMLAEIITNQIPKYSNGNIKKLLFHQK
In short: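 MMTV-bla HeLa beta-lactamase reporter cells in 1% charcoal/dextran FBS medium, compounds up to 92 uM for 18 h at 37 C, CCF4 readout; normalized to 0.1 uM dexamethasone (100%), EC50 and efficacy from Hill fits.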

[23] = target: Glucocorticoid receptor (Homo sapiens) (UniProt P04150); assay: qHTS assay for small molecule antagonists of glucocorticoid receptor signaling (AID 588533; active = well fitted inhibition curve with a large enough effect in the signal ratio, with a control signal flat, not every such curve was filed as active; the % refers to the signal ratio;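 also: cells stimulated with 2 nM dexamethasone as agonist; % is scaled to controls: 0 for no effect and ±100 for the full control effect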)
In short: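 Antagonist-mode qHTS: compound titrations added to GRE-bla HeLa cells, then dexamethasone 2 nM final; 18 h, 37 C. CCF4 FRET fluorescence normalized to dexamethasone and DMSO; IC50 from Hill fit.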

[24] = qHTS assay for small molecule antagonists of peroxisome proliferator-activated receptor delta signaling (AID 588535); conditions: HEK293T PPARd-UAS-bla, beta-lactamase FRET ratio, 18 h; 460 nm channel;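 also: cells co-treated with a PPAR-delta agonist as stimulator during compound exposure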
In short: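 Antagonist-mode beta-lactamase reporter (GeneBLAzer PPAR-delta-UAS-bla) in HEK293T cells, 2% charcoal/dextran FBS, 4000 cells/well. Compound titrations, 18 h at 37 C; CCF4 ratio read, IC50 and efficacy from Hill fits.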

CC(CCC(=O)O)(c1ccc(O)cc1)c1ccc(O)cc1
active: Potency [20] 12.6 µM
-42.6% and 42.4%: max response [24]
inactive: Potency [1] | Potency [2] | Potency [3] | Potency [4] | Potency [5] | Potency [6] | Potency [7] | Potency [8] | Potency [9] | Potency [10] | Potency [11] | Potency [12] | Potency [13] | Potency [14] | Potency [15] | Potency [16] | Potency [17] | Potency [18] | outcome [19] | Potency [21] | activation [22] 3.51% and -3.34% | Potency [23]

Source: PubChem BioAssay (NCATS)
